Results published in PubChem BioAssay AID1259415 (National Center for Advancing Translational Sciences (NCATS), 2018).
Out of some 410,000 compounds screened, about 18,000 (4.4%) were called active. Another 7% or so got no clear call; they are omitted. The sample as a whole holds a higher share of actives than the screen did. Values without a mark were called inactive. Rule as the data show it: active = activity change below about -60%; inconclusive = no clear call, values can overlap the other calls; inactive = above about -39%.

Assay: qHTS Assay for inhibitors of the human cytomegalovirus (HCMV)
Settings: HFF cells, HCMV-luciferase reporter, 72 h; at 57.5 µM; stronger effect = lower value
Procedure, shortened: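 Inhibition of viral replication was scored as loss of reporter luminescence in HFFs infected with HCMV-luciferase (MOI 1 PFU/cell) for 72 h; compounds tested at 2 doses, normalized to buffer and Salinomycin controls.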
% is scaled to controls: 0 for no effect and ±100 for the full control effect.

Row | Structure (SMILES) | activity change, negative = inhibition
1 | CC1CCN(C2=NC(=O)/C(=C/c3cn[nH]c3-c3ccccc3)S2)CC1 | -1.68%
2 | COC(=O)c1ccc(S(=O)(=O)N2CCC(c3nc4ccccc4o3)CC2)cc1 | -36.4%
3 | COc1cccc(-c2cc(C(=O)Nc3ccc(C)cc3)[nH]n2)c1 | 11.2%
4 | COc1ccc2c(c1)c(N1CCCC1=O)c(C(=O)Nc1ccc(OC)c(Cl)c1)n2C | -18.9%
5 | COc1ccccc1NC(=O)Cn1cnc2ccc(S(=O)(=O)N3CCC(C)CC3)cc2c1=O | -5.25%
6 | COC(=O)c1ccc(NC(=O)CCc2c(C)nc3c(c(C)nn3-c3ccc(C)cc3)c2C)cc1 | -19.7%
7 | COc1ccc(Cl)cc1CSc1ncn[nH]1 | -63.2% (active)
8 | Cc1ccsc1/C=N/NC(=O)Cc1cc(=O)[nH][nH]1 | 80.6%
9 | O=C1N=C(N2CCOCC2)S/C1=C\C=C/c1ccccc1 | -102% (active)
10 | COc1ccc(CNC(=O)CSc2n[nH]c(-c3ccc(F)cc3)n2)cc1 | 19.4%
11 | Cc1ccc(OC(=O)CSc2nnc(-c3cccs3)o2)cc1 | 3.01%
12 | CCc1ccccc1NC(=O)CN(C)C(=O)COc1ccc(C)nc1[N+](=O)[O-] | -24.2%
13 | COc1ccc(CCNC(=O)CCc2cn(C)c3ccccc23)c(OC)c1 | -11%
14 | CCOc1ccccc1NC(=O)C1CCCN(S(=O)(=O)c2ccccc2)C1 (stereo not drawn) | -62% (active)
15 | Cc1c(Cl)cccc1NC(=O)C1CCCN(c2ncnc3onc(C)c23)C1 (stereo not drawn) | 4.4%
16 | CC1CCN(c2nc3ccc(C(=O)N4CCN(c5ccccc5)CC4)cc3s2)CC1 | 31.7%
17 | COc1cccc2cc(-c3nc(Cl)c4c5c(sc4n3)CC(C)CC5)c(=O)oc12 (stereo not drawn) | 7.76%
18 | Cc1nnnn1/C(=C\c1ccccc1)C(=O)OCC(=O)N1CC2(C)CC1CC(C)(C)C2 (stereo not drawn) | -85.3% (active)
19 | Cc1cc(C)n(CCC(=O)N2CCN(S(=O)(=O)c3ccc(C)c(C)c3)CC2)n1 | -15.9%
20 | NC(=O)c1ncc(C(F)(F)F)cc1Oc1ccc(F)cc1 | 0.451%
21 | Cc1cccc(C)c1NC(=O)C1CCCN1C(=O)OC(C)(C)C (stereo not drawn) | -2.93%
22 | CCc1ccc(-n2nc(C)c3c(C)cc(=O)n(CC(=O)Nc4ccc(F)cc4C)c32)cc1 | 5.24%

Row | Structure (SMILES) | activity change, negative = inhibition
23 | CC1(C(=O)NCC2CCOCC2)Cc2c(-c3cccc(C(N)=O)c3)ccnc2O1 (stereo not drawn) | 28.9%
24 | CC(=O)OC1=C(C(C)=O)N(Cc2ccccc2)S(=O)(=O)c2ccccc21 | 3.57%
25 | CCN(CCCNC(=O)Cn1ncc2c3ccccc3n(C)c2c1=O)Cc1ccccc1 | -7.87%
26 | CCCOc1ccc(N2CC(C(=O)Nc3ccccn3)CC2=O)cc1 (stereo not drawn) | 6.17%
27 | S=C(NN=Cc1ccccn1)Nc1ccccn1 | 279%
28 | CCCN(CCC)c1c([N+](=O)[O-])c(=O)oc2ccccc12 | -7.74%
29 | Cc1cc(C)cc(NC(=O)Cn2c(=O)c3ccccc3n3nncc23)c1 | 2.01%
30 | CC(=O)c1c(C)n(S(=O)(=O)c2ccc(Cl)cc2)c2ccc(NS(=O)(=O)c3ccc(Cl)cc3)cc12 | 1.89%
31 | COC(=O)[C@@H]1CCCN1C(=O)c1cc(COc2cccc3cccnc23)on1 | -61.4% (active)
32 | COc1ccc(NS(=O)(=O)c2cc3c4c(c2)CC(=O)N4CCC3)cc1Cl | -18.7%
33 | COC(=O)c1c(-c2ccsc2)oc2ccc(-c3cc(OC)c(OC)c(OC)c3)cc12 | 8.37%
34 | C#CCN(C[C@@H]1[C@@H](OC(=O)NC2CC2)[C@@H](OC(=O)NC2CC2)Cn2c(=O)ccc(=O)n21)S(=O)(=O)c1ccc(C)cc1 | -96.3% (active)
35 | O=[N+]([O-])c1cc([N+](=O)[O-])c2cccnc2c1O | -19.7%
36 | COc1cc(NC(=O)CCn2nc(C)cc2C)cc(OC)c1OC | 9.6%
37 | O=C(CN1CCN(Cc2ccc(F)cc2Cl)C1=O)NCc1cccs1 | -20.5%
38 | COc1ccc(-c2nc3ccccc3o2)cc1NC(=O)c1cc([N+](=O)[O-])ccc1N1CCOCC1 | 17.1%
39 | CCOc1ccccc1N1CN(Cc2ccccc2)CNC1=S | -2.1%
40 | CCOc1ccccc1NC(=S)N1CCN(c2cccc(C)c2C)CC1 | -37.3%
41 | COC(=O)c1ccc(NC(=O)c2cc3c(CO)cnc(C)c3oc2=Nc2cccc(C(N)=O)c2)cc1 | -2.9%
42 | Cn1c(C(=O)NCCCN2CCN(c3cccc(Cl)c3)CC2)cc2c(=O)n(C)c3ccccc3c21 | -68.6% (active)
43 | Oc1ccccc1-c1nc(/C=C/c2ccc(F)cc2)no1 | 94.7%
